The whole screen tested about 410,000 compounds, of which about 5,100 (1.2%) were called active. Roughly 8% stayed inconclusive and do not appear here. The rule behind the calls is not given here. The sample as a whole holds a higher share of actives than the screen did.

For one compound, AC50 results are on record in ChEMBL document CHEMBL1201862, “PubChem BioAssay data set” (2004).

This test in a line: High Throughput Screening for Foot and Mouth Disease Virus Antivirals. The class given is functional. The settings on record: read-out: Potency.
Turning to `CN(C)CCNC(=O)C1CCN(Cc2cc3ccccc3n2Cc2ccccc2)CC1`, the AC50 was 398 µM (active).
